Test results from PubChem BioAssay (NCATS).
Inconclusive results are not listed. Unless noted, calls come from the whole dose curve; as a rule, active = well fitted curve in either direction with a large enough effect (not every such curve was filed as active); inconclusive = small, poorly fitted or top-dose-only effect, or another doubt; inactive = flat fitted curve, though single readings scatter.

Experiments:
[1] = AP1 Signaling Pathway (AID 357); settings: ME-180 AP-1-bla reporter, EGF-induced, beta-lactamase ratio, 5 h; at 17.2 µM (top of the series) unless noted; note: % is set by controls: 0 for no effect and ±100 for the full control effect
How it was run: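 ME-180 cells with beta-lactamase reporter under AP-1 response element, stimulated with EC50 EGF; compounds tested in titration series, 5 h at 37 °C. CCF4 substrate added 2.5 h at room temperature; 460/530 nm emission ratio gave %activity and AC50.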

[2] = NFAT Signaling Pathway (AID 444); settings: Jurkat NFAT-bla M1, carbachol, beta-lactamase ratio, 5 h; at 17.2 µM (top of the series) unless noted;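 note: carbachol stimulus at about its EC50 of 1 µM final; % is set by controls: 0 for no effect and ±100 for the full control effect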
How it was run: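 Jurkat cells carrying an NFAT-driven β-lactamase reporter and co-transfected muscarinic M1 receptor were treated with compound plus carbachol (1 uM final, an EC50 level) for 5 h at 37 °C. CCF4 loading followed for 1 h at RT; 460/530 nm ratio gave %activity.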

[3] = Stat Signaling Pathway (AID 446); settings: ME-180 SIE beta-lactamase reporter, IL-6 stimulated, 5 h; at 17.2 µM (top of the series) unless noted;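 note: ME-180 cervical cancer cells given 40 pM IL-6 alongside compound; SIE-controlled beta-lactamase reporter measured as 460/530 nm FRET emission ratio; % is set by controls: 0 for no effect and ±100 for the full control effect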
How it was run: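 ME-180 SIE-bla cells; overnight plating; cpd + IL-6 40 pM, 5 h, 37 C; LiveBLAzer 2.5 h RT; 460/530 nm emission ratio. Normalized to 300 pM IL-6 and 125 nM JAK inhibitor controls.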

[4] = target: Glucocorticoid receptor (Homo sapiens) (UniProt P04150); assay: GR-GFP Redistribution (AID 450;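 active = compounds whose dose series gives a full or clear partial fitted curve of increased nuclear translocation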; note: potency is the fitted concentration of half-maximal effect)
Glucocorticoid receptor (Homo sapiens), sequence (P04150 whole entry, looked up): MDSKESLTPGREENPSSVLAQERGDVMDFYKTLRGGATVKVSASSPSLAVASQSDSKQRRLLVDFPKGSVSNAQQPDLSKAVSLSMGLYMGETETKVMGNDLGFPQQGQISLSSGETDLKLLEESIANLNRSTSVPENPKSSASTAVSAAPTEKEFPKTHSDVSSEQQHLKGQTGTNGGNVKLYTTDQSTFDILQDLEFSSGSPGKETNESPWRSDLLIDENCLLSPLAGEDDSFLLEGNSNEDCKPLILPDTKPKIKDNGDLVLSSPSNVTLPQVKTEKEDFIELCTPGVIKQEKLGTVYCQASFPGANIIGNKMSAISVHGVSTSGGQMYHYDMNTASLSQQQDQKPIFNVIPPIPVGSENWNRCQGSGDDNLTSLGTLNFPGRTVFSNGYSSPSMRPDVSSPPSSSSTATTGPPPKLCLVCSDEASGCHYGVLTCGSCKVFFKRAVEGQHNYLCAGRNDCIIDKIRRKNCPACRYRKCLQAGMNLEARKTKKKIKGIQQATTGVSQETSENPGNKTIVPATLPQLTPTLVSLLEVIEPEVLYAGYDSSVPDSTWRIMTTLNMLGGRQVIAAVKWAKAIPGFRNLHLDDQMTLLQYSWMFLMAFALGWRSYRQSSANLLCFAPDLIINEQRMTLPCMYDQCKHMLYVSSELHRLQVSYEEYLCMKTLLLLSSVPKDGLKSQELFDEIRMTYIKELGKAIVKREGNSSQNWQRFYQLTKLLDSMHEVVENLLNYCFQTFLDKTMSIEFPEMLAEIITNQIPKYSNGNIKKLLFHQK

[5] = qHTS Assay for Identification of Small Molecule Agonists for Hypoxia Response Element Signaling Pathway (AID 914; active = well fitted activation curve with a large enough effect in the signal ratio, with a control signal flat, not every such curve was filed as active; the % refers to the signal ratio; note: % of control where 0% means no effect); settings: ME-180 HRE-bla reporter, beta-lactamase ratio, CoCl2, 17 h; activation: hits give high values
How it was run: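 ME-180 cells carrying an HRE-driven beta-lactamase reporter were treated with compounds in a titration series plus an EC50 level of CoCl2 for 17 h at 37 degrees Celsius; CCF4 readout as the 460nm/530nm ratio gave AC50 values.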

CN1CCN(c2c3c(c(C#N)c4nc5ccccc5n24)CCCC3)CC1
inactive: activity change, negative = inhibition [1] 14.7% | activity change, negative = inhibition [2] 0.538% | activity, negative = inhibition [3] 5.04% | Potency [4] > 20.6 µM | activation [5] -2.43%

COc1ccc2c(c1)c(C(=O)CN1CCOCC1)c(C)n2C
inactive: activity change, negative = inhibition [1] 12% | activity change, negative = inhibition [2] 0.787% | activity, negative = inhibition [3] 10.6% | Potency [4] > 20.6 µM | activation [5] 8.25%

COc1ccc(C2CC(C(F)(F)F)n3ncc(C(=O)Nc4cccc(O)c4)c3N2)cc1OC (stereo not given)
inactive: activity change, negative = inhibition [1] -24.1% | activity change, negative = inhibition [2] -0.0394% | activity, negative = inhibition [3] -21.1% | Potency [4] > 20.6 µM | activation [5] -22.3%

C=CC(O)Cc1c(C)n[nH]c1C (stereo not given)
inactive: activity change, negative = inhibition [1] 18.3% | activity change, negative = inhibition [2] 4.36% | activity, negative = inhibition [3] 7.01% | Potency [4] > 20.6 µM | activation [5] 4.5%

CC(C)OCCCNc1ncnc2c1cnn2-c1ccccc1
inactive: activity change, negative = inhibition [1] -19.6% | activity change, negative = inhibition [2] 12.4% | activity, negative = inhibition [3] -0.244% | Potency [4] > 20.6 µM | activation [5] -23.4%

CCN1CCCC1Cn1cnc2c([nH]c3ccc(C)cc32)c1=O (stereo not given)
inactive: activity change, negative = inhibition [1] -6.04% | activity change, negative = inhibition [2] 8.74% | activity, negative = inhibition [3] 3.87% | Potency [4] > 20.6 µM | activation [5] 9.56%

COc1ccc(CCn2c(C)ccc2C)cc1OC
inactive: activity change, negative = inhibition [1] -3.97% | activity change, negative = inhibition [2] -16.3% | activity, negative = inhibition [3] -7.94% | Potency [4] > 20.6 µM | activation [5] -9.87%

CC1(C)CC(=O)C=C(N=CC2=C(O)CC(C)(C)CC2=O)C1
inactive: activity change, negative = inhibition [1] 4.05% | activity change, negative = inhibition [2] -11.2% | activity, negative = inhibition [3] 12.2% | Potency [4] > 20.6 µM | activation [5] -17.7%

COCCCn1c(C)nc2c(c1=O)c1nc3ccccc3nc1n2CCc1ccccc1
inactive: activity change, negative = inhibition [1] -6.69% | activity change, negative = inhibition [2] -1.98% | activity, negative = inhibition [3] -10% | Potency [4] > 20.6 µM | activation [5] -19.8%

CCOC(=O)CSc1nnc(C)c(=O)[nH]1
inactive: activity change, negative = inhibition [1] 12.3% | activity change, negative = inhibition [2] -0.387% | activity, negative = inhibition [3] -1.23% | Potency [4] > 20.6 µM | activation [5] -0.909%

CSc1ccccc1NC(=O)c1c(Br)cnn1C
inactive: activity change, negative = inhibition [1] -8.39% | activity change, negative = inhibition [2] -10.8% | activity, negative = inhibition [3] 1.88% | Potency [4] > 20.6 µM | activation [5] 27.6%

CCn1c(-c2ccco2)n[nH]c1=S
inactive: activity change, negative = inhibition [1] 14% | activity change, negative = inhibition [2] 4.37% | activity, negative = inhibition [3] 4.5% | Potency [4] > 20.6 µM | activation [5] 13.1%

N#Cc1c(NC(=O)CCC(=O)O)sc2c1CCCC2
inactive: activity change, negative = inhibition [1] -1.32% | activity change, negative = inhibition [2] -1.33% | activity, negative = inhibition [3] -10% | Potency [4] > 20.6 µM | activation [5] -23.4%

Cn1cc(Br)cc2nc(C(F)(F)F)nc1-2
inactive: activity change, negative = inhibition [1] -3.15% | activity change, negative = inhibition [2] -3.67% | activity, negative = inhibition [3] 3.32% | Potency [4] > 20.6 µM | activation [5] 2.94%

O=C1CSC(=Nc2ccc(O)cc2)N1c1ccc(O)cc1
inactive: activity change, negative = inhibition [1] 24.5% | activity change, negative = inhibition [2] -9.67% | activity, negative = inhibition [3] 13.7% | Potency [4] > 20.6 µM | activation [5] -9.31%

CCN(CC)CCNC(=O)c1ccccc1N
inactive: activity change, negative = inhibition [1] 4.21% | activity change, negative = inhibition [2] -28.8% | activity, negative = inhibition [3] 6.63% | Potency [4] > 20.6 µM | activation [5] 10.3%

Cc1ccc(S(=O)(=O)N(CC(O)CN2CCOCC2)c2cc(Cl)ccc2Cl)cc1 (stereo not given)
inactive: activity change, negative = inhibition [1] 0.294% | activity change, negative = inhibition [2] -11% | activity, negative = inhibition [3] -1.96% | Potency [4] > 20.6 µM | activation [5] 11.1%

CCOc1ccc(Cn2c(O)cc(=O)[nH]c2=O)cc1
inactive: activity change, negative = inhibition [1] 11.9% | activity change, negative = inhibition [2] 2.3% | activity, negative = inhibition [3] 5.06% | Potency [4] > 20.6 µM | activation [5] 5.51%

CNc1nc(C)c(C#N)cc1C(C)=O
inactive: activity change, negative = inhibition [1] -13.3% | activity change, negative = inhibition [2] -1.5% | activity, negative = inhibition [3] -6.02% | Potency [4] > 20.6 µM | activation [5] 6.97%

N#CC12CCCCC1CC1CCCCC1(C#N)N2Cc1cccnc1 (stereo not given)
inactive: activity change, negative = inhibition [1] 11.8% | activity change, negative = inhibition [2] -6.79% | activity, negative = inhibition [3] 4.8% | Potency [4] > 20.6 µM | activation [5] 9.28%
